The values that follow come from the supplement of paper PMC11383364.

± gives the standard deviation of the averaged measurements.

The subject of the assay is SUM149. Kind of assay: percent difference in area under dose-response curve of relative cell number, RPMI vs HPLM; higher = drug relatively more effective in HPLM than RPMI (negative = less effective in HPLM). To be noted: treatment time: 72 h; dose range: 10-point, 1 nM to 20 µM; media compared: RPMI vs HPLM.
In the case of `COc1cc2c(N3CCN(C(=O)Nc4ccc(OC(C)C)cc4)CC3)ncnc2cc1OCCCN1CCCCC1` [Tandutinib], the “percent difference in area under dose-response curve” value (“percent difference in area” for short) is -4.18%.

On to `C[C@@H](O[C@H]1OCCN(Cc2n[nH]c(=O)[nH]2)[C@H]1c1ccc(F)cc1)c1cc(C(F)(F)F)cc(C(F)(F)F)c1` [Aprepitant], for which the “percent difference in area” value was -2%.

As for `CC(C)C[C@H](NC(=O)CNC(=O)c1cc(Cl)ccc1Cl)B1OC(=O)C(CC(=O)O)(CC(=O)O)O1`, the “percent difference in area” value was -1.48%.

Take `CCOC(=O)c1[nH]c2cc(Cl)ccc2c1C(C(=O)NC(C)(C)C)N(C=O)Cc1ccc(Cl)cc1` (centres undefined): the “percent difference in area” value was 0.502%.

Take `COc1cc2nccc(Oc3ccc(NC(=O)Nc4cc(C)on4)c(Cl)c3)c2cc1OC` [Tivozanib]: the “percent difference in area” value stood at 7.69%.

With `Cc1ccc(Nc2nccc(N(C)c3ccc4c(C)n(C)nc4c3)n2)cc1S(N)(=O)=O` [Pazopanib], the “percent difference in area” value is 5.29%.

On to `CC1=CC(=O)c2ccccc2C1=O` [Menadione], for which the “percent difference in area” value was -3.63%.

Turning to `CC(=O)c1c(C)c2cnc(Nc3ccc(N4CCNCC4)cn3)nc2n(C2CCCC2)c1=O`, the “percent difference in area” value was -11.4%.

Regarding `c1ccc(Cn2nnc3c(Sc4nc5ccccc5o4)ncnc32)cc1`, the “percent difference in area” value was 0.823%.

Turning to `CN(CC(=O)N(Cc1ccc(C2CCCCC2)cc1)c1ccc(C(=O)O)cc1)S(=O)(=O)c1c(F)c(F)c(F)c(F)c1F`, the “percent difference in area” value worked out at 3.06%.

Regarding `CN(C)Cc1c(C(=O)NCCOc2ccc(C(=O)NO)cc2)oc2ccccc12`, the “percent difference in area” value came to 0.731%.

Turning to `Nc1nc(F)nc2c1ncn2[C@@H]1O[C@H](COP(=O)(O)O)[C@@H](O)[C@@H]1O` [Fludarabine_Phosphate], the “percent difference in area” value is -16.9%.

As for `CC(=O)O[C@@]12CO[C@@H]1C[C@H](O)[C@@]1(C)C(=O)[C@H](O)C3=C(C)[C@@H](OC(=O)[C@H](O)[C@@H](NC(=O)OC(C)(C)C)c4ccccc4)C[C@@](O)([C@@H](OC(=O)c4ccccc4)[C@H]21)C3(C)C` [Docetaxel], the “percent difference in area” value was -42.7%.

For the compound `Cc1nc(=O)c2cc(CN(C)c3ccc(C(=O)N[C@@H](CCC(=O)O)C(=O)O)s3)ccc2[nH]1` [Raltitrexed], the “percent difference in area” value is 0.127 ± 13%.

As to `Cc1cc([N+](=O)[O-])ccc1NS(=O)(=O)c1cc(Cl)ccc1Cl`, the “percent difference in area” value was 11.9%.

With `CN1CCCN(C(=O)c2cccc(-c3ccc(/C=C4/C(=O)Nc5ccc(Cl)cc54)o3)c2)CC1`, the “percent difference in area” value is -26.8%.

As to `CC(C)C[C@H](NC(=O)[C@H](Cc1ccccc1)NC(=O)c1cnccn1)B(O)O` [Bortezomib], the “percent difference in area” value is -29.8%.

In the case of `COc1cc(Nc2c(C#N)cnc3cc(OCCCN4CCN(C)CC4)c(OC)cc23)c(Cl)cc1Cl` [Bosutinib], the “percent difference in area” value came to 7.19%.

Regarding `CCCCCCCCc1ccc(CCC(N)(CO)CO)cc1` [Fingolimod], the “percent difference in area” value worked out at 3.22 ± 1.4%.

For `N#Cc1c(NC(=O)c2cccc3ccccc23)sc2c1CCCC2` [JNK_Inhibitor_IX], the “percent difference in area” value was -13.1%.

For `N#CCNC(=O)c1ccc(-c2ccnc(Nc3ccc(N4CCOCC4)cc3)n2)cc1`, the “percent difference in area” value turned out to be 7.22%.

Turning to `C#Cc1cccc(Nc2ncnc3cc(OCCOC)c(OCCO)cc23)c1`, the “percent difference in area” value was -0.553%.

As to `Cc1ccc([N+](=O)[O-])cc1S(=O)(=O)N(C)/N=C/c1cnc2ccc(Br)cn12`, the “percent difference in area” value was -9.04%.

`CCC[C@H](Nc1nc(-c2ccc(NC(=O)NCC)c(OC)c2)ncc1C)c1cccnc1`: the “percent difference in area” value is -15.1%.

`CS(=O)(=O)CCNCc1ccc(-c2ccc3ncnc(Nc4ccc(OCc5cccc(F)c5)c(Cl)c4)c3c2)o1` [Lapatinib_Ditosylate]: the “percent difference in area” value was -5.86%.

Take `CN1CCN(c2cccc(Nc3nc4c(-c5ccc(S(C)(=O)=O)cc5)cccn4n3)c2)CC1`: the “percent difference in area” value is -13.7%.

For the compound `CO[C@H]1C[C@@H]2CC[C@@H](C)[C@@](O)(O2)C(=O)C(=O)N2CCCC[C@H]2C(=O)O[C@H]([C@H](C)C[C@@H]2CC[C@@H](OP(C)(C)=O)[C@H](OC)C2)CC(=O)[C@H](C)/C=C(\C)[C@@H](O)[C@@H](OC)C(=O)[C@H](C)C[C@H](C)/C=C/C=C/C=C/1C` [Deforolimus], the “percent difference in area” value was 2.18%.

For `Cc1cc2c(C(=O)NC[C@H](C)c3ccccc3)c(O)c(O)cc2c(O)c1-c1c(C)cc2c(C(=O)NC[C@H](C)c3ccccc3)c(O)c(O)cc2c1O` [Sabutoclax], the “percent difference in area” value was -9.94%.

`O=C(O)c1ccc2c(c1)nc(Nc1cccc(Cl)c1)c1ccncc12`: the “percent difference in area” value stood at 0.753%.

With `O=C1[C@H](CC[C@H](O)c2ccc(F)cc2)[C@@H](c2ccc(O)cc2)N1c1ccc(F)cc1` [Ezetimibe], the “percent difference in area” value is -5.77%.

Regarding `CO[C@H]1/C=C\C=C(/C)C(=O)NC2=CC(=O)C(NCCN(C)C)=C(C[C@@H](C)C[C@H](OC)[C@H](O)[C@@H](C)/C=C(\C)[C@@H]1OC(N)=O)C2=O`, the “percent difference in area” value is -30.8%.

Regarding `c1ccc2c(CCNc3ccc(Nc4ccncc4)cc3)c[nH]c2c1`, the “percent difference in area” value was -22.6%.

As for `CCCc1cc(-c2nc(-c3ccc(C)cc3)cs2)ccn1` [Fatostatin_A], the “percent difference in area” value was -2.81%.

Consider `CCOc1ccn(-c2ccc(F)cc2)c(=O)c1C(=O)Nc1ccc(Oc2ccnc(N)c2Cl)c(F)c1`, for which the “percent difference in area” value was -1.99%.
